# Experiments:
# Test in all cases: PBM; 200 nM protein, PBS
# Settings in all cases: dsDNA, one strand shown
# HOXB9 [1] = target: HOXB9 (Homo sapiens, UniProt P17482 171-250, T197M)
# HOXB9 [2] = target: HOXB9 (Homo sapiens, UniProt P17482 171-250)
# HOXB9 [3] = target: HOXB9 (Homo sapiens, UniProt P17482 171-250, R186Q)
# ALX3 = ALX3 (Homo sapiens, UniProt O95076 139-225, N203Q)
# Chain of ALX3 (O95076 139-225 N203Q): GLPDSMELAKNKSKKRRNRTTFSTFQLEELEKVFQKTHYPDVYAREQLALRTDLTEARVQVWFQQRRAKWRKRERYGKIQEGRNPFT
# Chain of HOXB9 (Homo sapiens, UniProt P17482 171-250, R186Q) (P17482 171-250 R186Q): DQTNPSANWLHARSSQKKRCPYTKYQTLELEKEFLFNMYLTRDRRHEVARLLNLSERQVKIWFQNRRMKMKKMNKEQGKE
# Chain of HOXB9 (Homo sapiens, UniProt P17482 171-250) (P17482 171-250): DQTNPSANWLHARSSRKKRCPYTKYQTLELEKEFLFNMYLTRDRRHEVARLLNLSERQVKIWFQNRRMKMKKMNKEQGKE
# Chain of HOXB9 (Homo sapiens, UniProt P17482 171-250, T197M) (P17482 171-250 T197M): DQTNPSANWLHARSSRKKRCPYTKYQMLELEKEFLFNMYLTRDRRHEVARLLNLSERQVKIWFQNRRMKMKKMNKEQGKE
Sequence,binding signal (HOXB9 [1]),binding signal (HOXB9 [2]),binding signal (HOXB9 [3]),binding signal (ALX3)
GGAACCCC,"8.42 upbm affinity estimate (log intensity, higher = more binding, comparable within an allelic series)","8.48 upbm affinity estimate (log intensity, higher = more binding, comparable within an allelic series)","8.46 upbm affinity estimate (log intensity, higher = more binding, comparable within an allelic series)",
GCCTCCGC,"8.43 upbm affinity estimate (log intensity, higher = more binding, comparable within an allelic series)","8.05 upbm affinity estimate (log intensity, higher = more binding, comparable within an allelic series)","8.16 upbm affinity estimate (log intensity, higher = more binding, comparable within an allelic series)",
ACCGGCCT,"8.37 upbm affinity estimate (log intensity, higher = more binding, comparable within an allelic series)","8.52 upbm affinity estimate (log intensity, higher = more binding, comparable within an allelic series)","8.47 upbm affinity estimate (log intensity, higher = more binding, comparable within an allelic series)",
GCCGGGCC,"8.36 upbm affinity estimate (log intensity, higher = more binding, comparable within an allelic series)","8.42 upbm affinity estimate (log intensity, higher = more binding, comparable within an allelic series)","8.41 upbm affinity estimate (log intensity, higher = more binding, comparable within an allelic series)",
ACCGGCCA,"8.45 upbm affinity estimate (log intensity, higher = more binding, comparable within an allelic series)","8.55 upbm affinity estimate (log intensity, higher = more binding, comparable within an allelic series)","8.63 upbm affinity estimate (log intensity, higher = more binding, comparable within an allelic series)",
GCCGCAGA,"8.65 upbm affinity estimate (log intensity, higher = more binding, comparable within an allelic series)","8.62 upbm affinity estimate (log intensity, higher = more binding, comparable within an allelic series)","8.62 upbm affinity estimate (log intensity, higher = more binding, comparable within an allelic series)",
CCACGCCG,"8.48 upbm affinity estimate (log intensity, higher = more binding, comparable within an allelic series)","8.38 upbm affinity estimate (log intensity, higher = more binding, comparable within an allelic series)","8.41 upbm affinity estimate (log intensity, higher = more binding, comparable within an allelic series)",
AGGAACCC,"8.41 upbm affinity estimate (log intensity, higher = more binding, comparable within an allelic series)","8.22 upbm affinity estimate (log intensity, higher = more binding, comparable within an allelic series)","8.24 upbm affinity estimate (log intensity, higher = more binding, comparable within an allelic series)",
CCCCGGAC,"8.48 upbm affinity estimate (log intensity, higher = more binding, comparable within an allelic series)","8.48 upbm affinity estimate (log intensity, higher = more binding, comparable within an allelic series)","8.49 upbm affinity estimate (log intensity, higher = more binding, comparable within an allelic series)",
CAGATCGG,"8.72 upbm affinity estimate (log intensity, higher = more binding, comparable within an allelic series)","8.44 upbm affinity estimate (log intensity, higher = more binding, comparable within an allelic series)","8.55 upbm affinity estimate (log intensity, higher = more binding, comparable within an allelic series)",
GGTTCGGA,"8.66 upbm affinity estimate (log intensity, higher = more binding, comparable within an allelic series)","8.54 upbm affinity estimate (log intensity, higher = more binding, comparable within an allelic series)","8.53 upbm affinity estimate (log intensity, higher = more binding, comparable within an allelic series)",
CGCCGGGA,"8.5 upbm affinity estimate (log intensity, higher = more binding, comparable within an allelic series)","8.44 upbm affinity estimate (log intensity, higher = more binding, comparable within an allelic series)","8.47 upbm affinity estimate (log intensity, higher = more binding, comparable within an allelic series)",
GCACCGCC,"8.24 upbm affinity estimate (log intensity, higher = more binding, comparable within an allelic series)","8.35 upbm affinity estimate (log intensity, higher = more binding, comparable within an allelic series)","8.25 upbm affinity estimate (log intensity, higher = more binding, comparable within an allelic series)",
GCAGCCCC,"8.47 upbm affinity estimate (log intensity, higher = more binding, comparable within an allelic series)","8.43 upbm affinity estimate (log intensity, higher = more binding, comparable within an allelic series)","8.5 upbm affinity estimate (log intensity, higher = more binding, comparable within an allelic series)",
CCTTCGCG,"8.71 upbm affinity estimate (log intensity, higher = more binding, comparable within an allelic series)","8.45 upbm affinity estimate (log intensity, higher = more binding, comparable within an allelic series)","8.78 upbm affinity estimate (log intensity, higher = more binding, comparable within an allelic series)",
GGCTCCGA,"8.49 upbm affinity estimate (log intensity, higher = more binding, comparable within an allelic series)","8.4 upbm affinity estimate (log intensity, higher = more binding, comparable within an allelic series)","8.41 upbm affinity estimate (log intensity, higher = more binding, comparable within an allelic series)",
ATTAACAA,"9.96 upbm affinity estimate (log intensity, higher = more binding, comparable within an allelic series)",,,"8.57 upbm affinity estimate (log intensity, higher = more binding, comparable within an allelic series)"
GGACCTAC,"8.72 upbm affinity estimate (log intensity, higher = more binding, comparable within an allelic series)","8.47 upbm affinity estimate (log intensity, higher = more binding, comparable within an allelic series)","8.62 upbm affinity estimate (log intensity, higher = more binding, comparable within an allelic series)",
AAGCCACC,"8.58 upbm affinity estimate (log intensity, higher = more binding, comparable within an allelic series)","8.55 upbm affinity estimate (log intensity, higher = more binding, comparable within an allelic series)","8.63 upbm affinity estimate (log intensity, higher = more binding, comparable within an allelic series)",
